Values quoted from earlier work, collected in PubChem BioAssay AID977611.
Structures can show the parent of a compound that is named as a salt. Screen size: about 3,900 compounds; about 3,900 (100%) were called active. Cut-off not given; nearly all actives show Kd up to about 4200 µM. The set was probably picked from earlier hits. Some of the results follow. Numbered stars: 1 amine (or outer) side, 2 acyl side, 3 side chain; on linkers, the order of the positions; unused ones are H or OH. Starred links: 1 amine or outer side, 2 acyl side, 3 side chain; linkers in the order of their positions; H or OH if unused. Where a SMILES comes first, the peptide text is derived from it. Non-standard residues stand in square brackets, D forms with d. Square brackets hold non-standard residues; d marks the D form. Residues, ends and D or L forms follow the SMILES beside them. Peptide text beside a SMILES is read from it. [ ]: non-standard residue; d: D form. * marks the point of attachment. X1 = O=C([C@H](Cc1ccc(O[P+](O)(O)O)cc1)N[*:1])[*:2]; Lys(Me3) = C[N+](C)(C)CCCC[C@H](N)C(=O)O; Orn(CH(NH2)2) = NC(N)NCCC[C@H](N)C(=O)O; Tfa = O=C(C(F)(F)F)*

Assay: PubChem AID 977611
Details: PDB protein-ligand complexes, literature Kd

For `N#C/C(=C\c1ccncc1)C(=O)NCc1ccccc1`, the Kd (protein: RIO-type serine/threonine-protein kinase Rio1, PDB entry 4jin) is listed as 2.28 µM (active).
For `C[N+](C)(C)CCCC[C@H](N)C(=O)N[C@@H](CCC(N)=O)C(=O)O` (H-[Lys(Me3)]-Gln-OH), the Kd (protein: Polycomb protein EED, PDB entry 3k26) is given as 400 µM (active).
For `C[C@@H](O)[C@H](N)C(=O)N[C@@H](CCCC[N+](C)(C)C)C(=O)N[C@@H](CCC(N)=O)C(=O)O` (H-Thr-[Lys(Me3)]-Gln-OH), the Kd (protein: Os05g0196500 protein, PDB entry 4igq) is listed as 30.1 µM (active).
For H-TFKEVANAVKISASLM-OH, the Kd (protein: Calmodulin, PDB entry 2mg5) is given as 0.7 µM (active).
In the case of `CC[C@H](C)[C@H](NC(=O)[C@H](CC(=O)O)NC(=O)[C@H](Cc1ccccc1)NC(=O)[C@H](CC(C)C)NC(=O)[C@H](CC(=O)O)NC(=O)CNC(=O)[C@@H](NC(=O)[C@@H](NC(=O)[C@H](CCCCN)NC(=O)[C@H](CC(C)C)NC(=O)[C@H](CCCNC(N)N)NC(=O)[C@H](CCCNC(N)N)NC(=O)[C@H](CO)NC(=O)[C@H](CC(C)C)NC(=O)[C@H](CC(N)=O)NC(=O)[C@H](CCC(=O)O)NC(=O)[C@H](CCSC)NC(=O)[C@@H](N)[C@@H](C)O)C(C)C)[C@@H](C)O)C(=O)N[C@@H](CCSC)C(=O)O` (H-TMENLS[Orn(CH(NH2)2)][Orn(CH(NH2)2)]LKVTGDLFDIM-OH), the Kd (protein: M11, the BCL-2 Homolog of Murine Gamma-herpesvirus 68, PDB entry 3bl2) is given as 1.58 µM (active).
For `CSCC[C@H](NC(=O)[C@H](CC(C)C)NC(=O)CNC(=O)[C@@H](NC(=O)[C@H](CC(N)=O)NC(=O)[C@H](CCC(=O)O)NC(=O)[C@H](Cc1ccc(O[P+](O)(O)O)cc1)NC(=O)[C@@H](N)C(C)C)C(C)C)C(=O)O` (H-V[X1]ENVGLM-OH), the Kd (protein: Grb2 SH2 domain, pY-Clamp Ptpn11_pY580, PDB entry 4jmg) is given as 0.0015 µM (active).
In the case of H-IGTDKELSDLLDFSAMFS-OH, the Kd (protein: eTAFH domain of AML1-ETO, PDB entry 2knh) is given as 7 µM (active).
In the case of `O=C(O)C1(O)C[C@@H](O)C(O)[C@H](O)C1` (stereo partly specified), the Kd (protein: 3-dehydroquinate dehydratase (K170M mutation), PDB entry 4iuo) is listed as 230 µM (active) and the Kd (protein: 3-dehydroquinate dehydratase, PDB entry 4gui) is listed as 230 µM (active).
In the case of `OC[C@H]1O[C@@H](Oc2ccc3c(c2)Oc2cc(O)ccc2N3)[C@H](O)[C@@H](O)[C@H]1O`, the Kd (protein: PA-I galactophilic lectin, PDB entry 4lk7) is given as 9.1 µM (active).
In the case of `CC(C)(C)OC(=O)N1CC(NC2NC(=O)c3cccnc3N2)C1` (stereo unspecified), the Kd (protein: PLASMINOGEN ACTIVATOR INHIBITOR 1, PDB entry 4aqh) is listed as 0.29 µM (active).
For `Cc1nn(C)c2sc(C(=O)O)cc12`, the Kd (protein: Pantothenate synthetase (T2A, E77G mutation), PDB entry 4fzj) is listed as 700 µM (active).
In the case of `CC(C)[C@H](NC(=O)[C@H](CO)NC(=O)[C@H](CCC(=O)O)NC(=O)[C@@H](N)CC(N)=O)C(=O)N[C@@H](CC(=O)O)C(=O)N[C@@H](Cc1ccc(O[P+](O)(O)O)cc1)C(=O)N[C@@H](CCCNC(N)N)C(=O)N[C@@H](C)C(=O)O` (H-NESVD[X1][Orn(CH(NH2)2)]A-OH), the Kd (protein: E3 ubiquitin-protein ligase CBL, PDB entry 3bux) is listed as 2.36 µM (active).
In the case of `CC(C)[C@H](NC(=O)[C@H](C)NC(=O)[C@@H](N)CCCNC(N)N)C(=O)N[C@@H](CCC(=O)O)C(=O)N[C@@H](CC(N)=O)C(=O)N[C@@H](CCC(N)=O)C(=O)N[C@@H](Cc1ccc(O[P+](O)(O)O)cc1)C(=O)N[C@@H](CO)C(=O)N[C@@H](Cc1ccccc1)C(=O)O` (H-[Orn(CH(NH2)2)]AVENQ[X1]SF-OH), the Kd (protein: CBL E3 ubiquitin protein ligase, PDB entry 1yvh) is listed as 0.043 µM (active).
In the case of `CC(C)[C@H](NC(=O)[C@@H](NC(=O)[C@@H](NC(=O)[C@H](CO)NC(=O)[C@H](Cc1ccc(O[P+](O)(O)O)cc1)NC(=O)[C@H](CCC(=O)O)NC(=O)[C@@H](NC(=O)[C@@H](NC(=O)[C@@H](N)CO)[C@@H](C)O)C(C)C)[C@@H](C)O)C(C)C)C(=O)N[C@@H](Cc1cnc[nH]1)C(=O)N[C@@H](CO)C(=O)O` (H-STVE[X1]STVVHS-OH), the Kd (protein: Suppressor of cytokine signaling 3(SOCS3), PDB entry 2hmh) is given as 0.07 µM (active).
For H-AASFIDAKKMP-OH, the Kd (protein: coatomer alpha subunit, PDB entry 4j8g) is given as 64.5 µM (active).
For H-ADLIAYFKAATKF-OH, the Kd (protein: T cell receptor (TCR), PDB entry 1r5w) is given as 2.9 µM (active).
In the case of H-AAIFYLAG-OH, the Kd (protein: HIV-1 protease, PDB entry 2nxd) is listed as 2.2 µM (active).
In the case of `CC(C)C[C@H](NC(=O)[C@H](CC(C)C)NC(=O)[C@H](CCCCN)NC(=O)[C@H](CCCNC(N)N)NC(=O)[C@H](C)NC(=O)[C@@H]1CCCN1C(=O)[C@H](CC(=O)O)NC(=O)[C@H](Cc1ccc(O)cc1)NC(=O)[C@H](C)N)C(=O)O` (H-AYDPA[Orn(CH(NH2)2)]KLL-OH), the Kd (protein: ALIX Bro1-V domains (KK268, 269YY mutant), PDB entry 2xs8) is given as 24.5 µM (active).
In the case of H-ADLIAYPKAATKF-OH, the Kd (protein: T cell receptor (TCR), PDB entry 1r5v) is given as 33 µM (active).
For H-TIYNTTLKY-NH2, the Kd (protein: anti-human cytomegalovirus antibody 8f9, PDB entry 3eyf) is given as 0.094 µM (active).
In the case of `CC[C@H](C)[C@H](NC(=O)[C@H](CCCCNC(=O)C(F)(F)F)NC(=O)[C@H](CO)NC(=O)[C@@H](NC(=O)[C@@H]1CCCN1C(=O)[C@H](Cc1c[nH]c2ccccc12)NC(=O)[C@@H](N)CCCN=C(N)N)[C@@H](C)O)C(=O)O` (H-RWPTSK(Tfa)I-OH), the Kd (protein: Golgi-associated PDZ and coiled-coil motif-containing protein CAL PDZ (CALP) domain, PDB entry 4nmt) is given as 14.1 µM (active).
In the case of `CC[C@H](C)[C@H](NC(=O)[C@H](Cc1c[nH]c2ccccc12)NC(=O)[C@H](CCC(=O)O)NC(=O)[C@H](CC(N)=O)NC(=O)[C@@H](N)CO)C(=O)N[C@@H](CCC(N)=O)C(=O)N1CCC[C@H]1C(=O)N[C@@H](CCCNC(N)N)C(=O)N[C@@H](CC(C)C)C(=O)N1CCC[C@H]1C(=O)N[C@H](C=O)CCC(N)=O` (H-SNEWIQP[Orn(CH(NH2)2)]LPQ-aldehyde), the Kd (protein: Ephrin type-B receptor 2, PDB entry 2qbx) is listed as 6 µM (active).
For `CC[C@H](C)[C@H](NC(=O)[C@@H](NC(=O)[C@H](CO)NC(=O)[C@@H](NC(=O)[C@@H]1CCCN1C(=O)[C@H](CCCCNC(C)=O)NC(=O)[C@H](CCCN=C(N)N)NC(=O)[C@H](CO)NC(=O)[C@H](CC(N)=O)NC(=O)[C@H](C)N)[C@@H](C)O)[C@@H](C)CC)C(=O)O`, the Kd (protein: Golgi-associated PDZ and coiled-coil motif-containing protein CAL PDZ (CALP) domain, PDB entry 4nmr) is listed as 298 µM (active).
In the case of `CC[C@H](C)[C@H](NC(=O)[C@@H](NC(=O)[C@H](CO)NC(=O)[C@@H](NC(=O)[C@H](CCCCNC(C)=O)NC(=O)[C@H](Cc1c[nH]c2ccccc12)NC(=O)[C@H](CCCN=C(N)N)NC(=O)[C@H](CO)NC(=O)[C@H](CC(N)=O)NC(=O)[C@H](C)N)[C@@H](C)O)[C@@H](C)CC)C(=O)O`, the Kd (protein: Golgi-associated PDZ and coiled-coil motif-containing protein CAL PDZ (CALP) domain, PDB entry 4nmq) is given as 32.3 µM (active).
In the case of H-RWPTSK(Ac)I-OH, the Kd (protein: Golgi-associated PDZ and coiled-coil motif-containing protein CAL PDZ (CALP) domain, PDB entry 4nmo) is given as 14.9 µM (active).
For `CC[C@H](C)[C@H](NC(=O)[C@@H](NC(=O)[C@H](CO)NC(=O)[C@@H](NC(=O)[C@@H]1CCCN1C(=O)[C@H](Cc1c[nH]c2ccccc12)NC(=O)[C@H](CCCNC(N)N)NC(=O)[C@H](CO)NC(=O)[C@H](CC(N)=O)NC(=O)[C@H](C)N)[C@@H](C)O)[C@@H](C)CC)C(=O)O`, the Kd (protein: Golgi-associated PDZ and coiled-coil motif-containing protein, PDB entry 4e34) is listed as 0.97 µM (active).
In the case of `C[C@@H](O)[C@@H](C=O)[C@H]1CC(S)=C(C(=O)O)N1`, the Kd (protein: Probable L,D-transpeptidase LdtA, PDB entry 4jmx) is listed as 0.0621 µM (active).
In the case of `C/C=C(C)/C=C/C=C(C)/C=C/C1=C(C)CCCC1(C)C`, the Kd (protein: Cellular retinoic acid-binding protein 2 (R111K, R132L, Y134F, T54V, R59W mutation), PDB entry 4i9s) is given as 0.162 µM (active) and the Kd (protein: Cellular retinoic acid-binding protein 2 (R111K, R132L, Y134F, T54V, R59W, A32W mutation), PDB entry 4i9r) is given as 0.112 µM (active).
For `CC1=C(/C=C/C(C)=C/C=C/C(C)=C/CO)C(C)(C)CCC1`, the Kd (protein: bovine beta-lactoglobulin, PDB entry 1gx8) is listed as 0.43 µM (active).
